Test results reported in the supplement of paper PMC8728848.
The entries come from a sample that favours the strongest signals as a whole.

Tests used:
Assay in all cases: glycan array binding signal (z-score within array); higher = stronger binding
Details in all cases: glycan notation: IUPAC condensed, linker removed
[1] = target: Fuc(a1-2)Gal(b1-3)GalNAc(b1-3)Gal(a1-4)Gal(b1-4)Glc
Outline: (§1)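 The Consortium for Functional Glycomics database supplied 3228 glycan arrays, of which those lacking an available protein sequence were dropped. The binding signal, a within-array Z-score, was averaged across arrays of the same protein sequence and across linkers. Negative scores can be read as non-binding.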

[2] = target: Fuc(a1-2)Gal(b1-3)GlcNAc(b1-3)[Gal(b1-4)GlcNAc(b1-6)]Gal(b1-4)Glc
Outline: as §1

[3] = target: Fuc(a1-2)Gal(b1-3)[Fuc(a1-4)]GlcNAc(b1-2)Man(a1-3)[Fuc(a1-2)Gal(b1-3)[Fuc(a1-4)]GlcNAc(b1-2)Man(a1-6)]Man(b1-4)GlcNAc(b1-4)[Fuc(a1-6)]GlcNAc(b1-4)[Fuc(a1-6)]GlcNAc
Outline: as §1

[4] = target: Fuc(a1-2)Gal(b1-4)GlcNAc(b1-3)GalNAc
Outline: as §1

[5] = target: Fuc(a1-2)Gal(b1-4)GlcNAc(b1-3)[Fuc(a1-2)Gal(b1-4)GlcNAc(b1-6)]GalNAc
Outline: as §1

[6] = target: Fuc(a1-2)Gal(b1-4)GlcNAc(b1-3)[Fuc(a1-3)[Gal(b1-4)]GlcNAc(b1-6)]Gal(b1-4)Glc
Outline: as §1

[7] = target: Fuc(a1-2)Gal(b1-4)[Fuc(a1-3)]GlcNAc
Outline: as §1

[8] = target: Fuc(a1-2)[Gal(a1-3)]Gal(b1-3)GlcNAc(b1-6)GalNAc
Outline: as §1

[9] = target: Fuc(a1-2)[Gal(a1-3)]Gal(b1-4)GlcNAc(b1-2)Man(a1-3)[Fuc(a1-2)[Gal(a1-3)]Gal(b1-4)GlcNAc(b1-2)Man(a1-6)]Man(b1-4)GlcNAc(b1-4)GlcNAc
Outline: as §1

[10] = target: Fuc(a1-2)[Gal(a1-4)]Gal(b1-4)GlcNAc
Outline: as §1

[11] = target: Fuc(a1-2)[GalNAc(a1-3)]Gal(b1-4)GlcNAc(b1-6)GalNAc
Outline: as §1

[12] = target: Gal(a1-3)Gal(b1-3)GlcNAc
Outline: as §1

[13] = target: Gal(a1-3)Gal(b1-3)GlcNAc(b1-2)Man(a1-3)[Gal(a1-3)Gal(b1-3)GlcNAc(b1-2)Man(a1-6)]Man(b1-4)GlcNAc(b1-4)GlcNAc
Outline: as §1

[14] = target: Gal(a1-3)[Gal(a1-4)]Gal(b1-4)GlcNAc
Outline: as §1

[15] = target: Gal(a1-4)GlcNAc
Outline: as §1

[16] = target: Gal(b1-3)GlcNAc(b1-3)Gal(b1-4)GlcNAc(b1-6)[Gal(b1-3)GlcNAc(b1-3)]Gal(b1-4)Glc
Outline: as §1

[17] = target: Gal(b1-3)[Fuc(a1-4)]GlcNAc(b1-2)Man(a1-3)[Gal(b1-3)[Fuc(a1-4)]GlcNAc(b1-2)Man(a1-6)]Man(b1-4)GlcNAc(b1-4)[Fuc(a1-6)]GlcNAc
Outline: as §1

[18] = target: Gal(b1-4)Glc
Outline: as §1

[19] = target: Gal(b1-4)Glc6S
Outline: as §1

[20] = target: Gal(b1-4)GlcNAc(b1-3)Gal(b1-3)GlcNAc
Outline: as §1

[21] = target: Gal(b1-4)GlcNAc(b1-3)Gal(b1-4)GlcNAc(b1-2)[Gal(b1-4)GlcNAc(b1-3)Gal(b1-4)GlcNAc(b1-6)]Man(a1-6)[Gal(b1-4)GlcNAc(b1-3)Gal(b1-4)GlcNAc(b1-2)Man(a1-3)]Man(b1-4)GlcNAc(b1-4)[Fuc(a1-6)]GlcNAc
Outline: as §1

[22] = target: Gal(b1-4)GlcNAc(b1-3)Gal(b1-4)GlcNAc(b1-3)Gal(b1-4)GlcNAc(b1-3)Gal(b1-4)GlcNAc(b1-3)Gal(b1-4)GlcNAc(b1-3)Gal(b1-4)GlcNAc(b1-2)Man(a1-3)[Gal(b1-4)GlcNAc(b1-3)Gal(b1-4)GlcNAc(b1-3)Gal(b1-4)GlcNAc(b1-3)Gal(b1-4)GlcNAc(b1-3)Gal(b1-4)GlcNAc(b1-3)Gal(b1-4)GlcNAc(b1-2)Man(a1-6)]Man(b1-4)GlcNAc(b1-4)GlcNAc
Outline: as §1

[23] = target: Gal(b1-4)GlcNAc(b1-3)Gal(b1-4)GlcNAc(b1-3)GalNAc
Outline: as §1

[24] = target: Gal(b1-4)GlcNAc(b1-3)[Gal(b1-4)GlcNAc(b1-6)]Gal(b1-4)GlcNAc
Outline: as §1

[25] = target: Gal4S(b1-4)GlcNAc
Outline: as §1

[26] = target: Gal6S(b1-3)GlcNAc
Outline: as §1

[27] = target: GalNAc(b1-3)Gal(a1-4)Gal(b1-4)GlcNAc(b1-3)Gal(b1-4)Glc
Outline: as §1

[28] = target: GalNAc(b1-4)Gal(b1-4)Glc
Outline: as §1

[29] = target: GalNAc6S(b1-4)GlcNAc
Outline: as §1

[30] = target: GlcNAc(a1-4)Gal(b1-4)GalNAc
Outline: as §1

[31] = target: GlcNAc(a1-4)Gal(b1-4)GlcNAc
Outline: as §1

[32] = target: GlcNAc(a1-4)Gal(b1-4)GlcNAc(b1-3)Gal(b1-4)GlcNAc(b1-3)Gal(b1-4)GlcNAc
Outline: as §1

[33] = target: GlcNAc(b1-2)Man(a1-3)[GlcNAc(b1-2)Man(a1-6)]Man(b1-4)GlcNAc(b1-4)[Fuc(a1-6)]GlcNAc
Outline: as §1

[34] = target: GlcNAc(b1-2)Man(a1-3)[GlcNAc(b1-4)][GlcNAc(b1-2)Man(a1-6)]Man(b1-4)GlcNAc(b1-4)[Fuc(a1-6)]GlcNAc
Outline: as §1

[35] = target: Man(a1-3)[Man(a1-6)]Man(a1-6)[Man(a1-3)]Man(b1-4)GlcNAc(b1-4)GlcNAc
Outline: as §1

[36] = target: Man(b1-4)GlcNAc
Outline: as §1

[37] = target: Neu5Ac(a2-3)Gal(b1-3)GalNAc(b1-3)Gal(a1-4)Gal(b1-4)Glc
Outline: as §1

[38] = target: Neu5Ac(a2-3)Gal(b1-4)GlcNAc(b1-2)Man(a1-3)[GlcNAc(b1-4)][Neu5Ac(a2-3)Gal(b1-4)GlcNAc(b1-2)Man(a1-6)]Man(b1-4)GlcNAc(b1-4)GlcNAc
Outline: as §1

[39] = target: Neu5Ac(a2-3)Gal(b1-4)GlcNAc(b1-3)Gal(b1-4)GlcNAc(b1-3)Gal(b1-4)GlcNAc(b1-2)Man(a1-3)[Neu5Ac(a2-3)Gal(b1-4)GlcNAc(b1-3)Gal(b1-4)GlcNAc(b1-3)Gal(b1-4)GlcNAc(b1-2)Man(a1-6)]GalNAc
Outline: as §1

[40] = target: Neu5Ac(a2-3)Gal(b1-4)GlcNAc(b1-3)[Neu5Ac(a2-3)Gal(b1-4)GlcNAc(b1-6)]GalNAc
Outline: as §1

[41] = target: Neu5Ac(a2-3)GalNAc
Outline: as §1

[42] = target: Neu5Ac(a2-3)[GalNAc(b1-4)]Gal(b1-4)GlcNAc
Outline: as §1

[43] = target: Neu5Ac(a2-6)Gal(b1-4)GlcNAc(b1-2)Man(a1-3)[Man(a1-6)]Man(b1-4)GlcNAc(b1-4)GlcNAc
Outline: as §1

[44] = target: Neu5Ac(a2-6)Gal(b1-4)GlcNAc(b1-2)Man(a1-6)[Man(a1-3)]Man(b1-4)GlcNAc(b1-4)GlcNAc
Outline: as §1

[45] = target: Neu5Ac(a2-6)Gal(b1-4)GlcNAc(b1-2)[Neu5Ac(a2-6)Gal(b1-4)GlcNAc(b1-4)]Man(a1-3)[GlcNAc(b1-4)][Neu5Ac(a2-6)Gal(b1-4)GlcNAc(b1-4)Man(a1-6)]Man(b1-4)GlcNAc(b1-4)GlcNAc
Outline: as §1

[46] = target: Neu5Ac(a2-6)Gal(b1-4)GlcNAc(b1-3)Gal(b1-4)GlcNAc(b1-3)Gal(b1-4)GlcNAc(b1-2)Man(a1-3)[Neu5Ac(a2-6)Gal(b1-4)GlcNAc(b1-3)Gal(b1-4)GlcNAc(b1-3)Gal(b1-4)GlcNAc(b1-2)Man(a1-6)]GalNAc
Outline: as §1

[47] = target: Neu5Ac(a2-6)Gal(b1-4)GlcNAc(b1-3)Gal(b1-4)GlcNAc(b1-6)[Gal(b1-3)]GalNAc
Outline: as §1

[48] = target: Neu5Ac(a2-6)Gal(b1-4)GlcNAc(b1-3)Gal(b1-4)[Fuc(a1-3)]GlcNAc(b1-3)Gal(b1-4)[Fuc(a1-3)]GlcNAc
Outline: as §1

[49] = target: Neu5Ac(a2-6)Gal(b1-4)GlcNAc(b1-3)GalNAc
Outline: as §1

[50] = target: Neu5Ac(a2-6)GlcNAc(b1-4)GlcNAc(b1-4)GlcNAc
Outline: as §1

[51] = target: Neu5Ac(a2-8)Neu5Ac
Outline: as §1

[52] = target: Neu5Ac(a2-8)Neu5Gc(a2-3)Gal(b1-4)GlcNAc
Outline: as §1

[53] = target: Neu5Gc(a2-3)Gal(b1-4)GlcNAc
Outline: as §1

B1: PX14375F-bfa-539-21-539 (Bacteroides fragilis) (protein)
chain: EDFLQKDPPSSPSQSVFWQKKSDFESALAGTYSVMYSGVFSQIMPCLDGLTDNAIVQHSEGTYGWAKTIAQGDLTPNQGGFVTDIYGNCYKGIARVHILMEQLDQYTGSDISADEKKFMLAQCKALRGYFYSWLYQCYKEVPVVTQSLDLNTMYQPKATRAEVLNRVMTDYDEAISELPDKLYSDSQTSGRFTVSAVKALKARILLFDAYDSNGKAISSKMEEVLTLLQSIKGYSLAARVRDNFISEKQLASPEIMFSVRFLRPNLTHSMDLYYGAWAVLDPTRNMVDAFECTDGKPWGESPLTVRPDESILYGNDDALKKAERAKMFMNRDRRLYESVNHSMMANFVDDGFKDEEVQVNESNNKGPTGFSALKYVQPTDVTPGYSTVSDADIVVLRYAHVLLMIAEAENEAHGATTTALNAINEVRTRSGQPAIEAGISQDDLRERIRNEWRIETCFEGLRYFQLKRWKLMDKRVNGVEDPAYPGYIKVYKPAFEFFPIPQSEIDKAGGVLKQDPAYE
glycan array binding signal (z-score) [1]: 1.21
glycan array binding signal (z-score) [2]: -0.583
glycan array binding signal (z-score) [3]: 0.238
glycan array binding signal (z-score) [4]: 0.334
glycan array binding signal (z-score) [5]: 0.212
glycan array binding signal (z-score) [6]: 0.539
glycan array binding signal (z-score) [7]: -0.409
glycan array binding signal (z-score) [8]: -0.329
glycan array binding signal (z-score) [9]: 6.22
glycan array binding signal (z-score) [10]: 2.7
glycan array binding signal (z-score) [11]: -0.169
glycan array binding signal (z-score) [12]: -0.042
glycan array binding signal (z-score) [13]: 2.35
glycan array binding signal (z-score) [14]: 3.97
glycan array binding signal (z-score) [15]: -0.504
glycan array binding signal (z-score) [16]: -0.107
glycan array binding signal (z-score) [17]: 2.29
glycan array binding signal (z-score) [18]: -0.577
glycan array binding signal (z-score) [19]: 0.083
glycan array binding signal (z-score) [20]: -0.243
glycan array binding signal (z-score) [21]: 5.95
glycan array binding signal (z-score) [22]: 4.05
glycan array binding signal (z-score) [23]: 2.44
glycan array binding signal (z-score) [24]: 0.637
glycan array binding signal (z-score) [25]: -0.679
glycan array binding signal (z-score) [26]: -0.321
glycan array binding signal (z-score) [27]: -0.311
glycan array binding signal (z-score) [28]: 0.504
glycan array binding signal (z-score) [29]: -0.468
glycan array binding signal (z-score) [30]: -0.334
glycan array binding signal (z-score) [31]: 0.011
glycan array binding signal (z-score) [32]: -0.081
glycan array binding signal (z-score) [33]: -0.47
glycan array binding signal (z-score) [34]: -0.471
glycan array binding signal (z-score) [35]: -0.28
glycan array binding signal (z-score) [36]: -0.448
glycan array binding signal (z-score) [37]: -0.715
glycan array binding signal (z-score) [38]: 0.245
glycan array binding signal (z-score) [39]: 4.15
glycan array binding signal (z-score) [40]: -0.205
glycan array binding signal (z-score) [41]: -0.323
glycan array binding signal (z-score) [42]: -0.459
glycan array binding signal (z-score) [43]: -0.309
glycan array binding signal (z-score) [44]: -0.518
glycan array binding signal (z-score) [45]: -0.061
glycan array binding signal (z-score) [46]: 2.67
glycan array binding signal (z-score) [47]: -0.919
glycan array binding signal (z-score) [48]: -0.045
glycan array binding signal (z-score) [49]: -0.096
glycan array binding signal (z-score) [50]: -0.585
glycan array binding signal (z-score) [51]: -0.05
glycan array binding signal (z-score) [52]: 15.8
glycan array binding signal (z-score) [53]: -0.782
